Consider four molecules from paper PMC5540273 (PLoS ONE, 2017).

Test systems include MAP3K15; MAP3K1; MAP3K2; MAP3K3; MAP3K4; MAP4K2; MAP4K3; MAP4K4; MAP4K5; MAPKAPK2; MAPKAPK5; MARK1; MARK2; MARK3; MARK4; MAST1.
Holding throughout (conditions): concentration: 1 μM, replicates: in singlicate; n = 1
Another test deals with T1, MEK1.
T1 construct: gene MAP2K1

The subject of another test is T2, MEK2.
T2 construct: gene MAP2K2

The next test relates to T3, MEK3.
T3 construct: gene MAP2K3

Another test deals with T4, MEK4.
T4 construct: gene MAP2K4
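Also: KINOMEscan kinase panel screen.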

Consider `CC(C)c1nc(-c2cccc(NS(=O)(=O)c3c(F)cccc3F)c2F)c(-c2ccnc(Nc3ccc(N4CCOCC4)nc3)n2)s1` [GSK2008607], for which the “%Inh” value was found to be 0% with MAP3K15; 15% with MAP3K1; 97.7% in the test on MAP3K2; 80% in the test on MAP3K3; 91.7% in the test with MAP3K4; 0% with MAP4K2. Moreover, the “%Inh” value in the test on MAP4K3 turned out to be 88%; with MAP4K4, 40%; in the test with MAP4K5, 88%; in the test on MAPKAPK2, 0%; in the test on MAPKAPK5, 0%; in the test on MARK1 it was 0%. The “%Inh” value in the test on MARK2 was found to be 24%; in the test with MARK3, 0%; in the test with MARK4, 80%; in the test on MAST1, 0%; in the test on MEK1, 0%; in the test on MEK2, 64%. Besides, the “%Inh” value amounted to 57% with MEK3 and 100% in the test on MEK4.
For `CSc1cccc2c(-c3ccncn3)c(-c3ccc(F)cc3)nn12` [GW514786], the “%Inh” value is listed as 21% with MAP3K15; 14% with MAP3K1; 0% in the test with MAP3K2; 0% in the test on MAP3K3; 0% with MAP3K4; 0% with MAP4K2. For the same molecule, the “%Inh” value was 0% in the test with MAP4K3; 2% with MAP4K4; 0% with MAP4K5; 67% in the test on MAPKAPK2; 0% in the test with MAPKAPK5; 0% in the test on MARK1. Moreover, the “%Inh” value in the test with MARK2, in the test with MARK3, in the test with MARK4, in the test on MAST1, in the test with MEK1 and with MEK2 was 0% throughout. For the same molecule, the “%Inh” value amounted to 0% in the test with MEK3 and 4% with MEK4.
Take `Cc1cccc(NC(=O)Nc2ccc(Oc3ncnc4ccn(C)c34)cc2)c1`: the “%Inh” value with MAP3K15, with MAP3K1, with MAP3K2, in the test with MAP3K3, in the test on MAP3K4 and in the test with MAP4K2 was 0% in each case. For the same molecule, the “%Inh” value in the test with MAP4K3, with MAP4K4, in the test with MAP4K5, with MAPKAPK2, in the test with MAPKAPK5 and in the test with MARK1 was 0% each time. Moreover, the “%Inh” value in the test with MARK2 came out at 0%; in the test on MARK3, 6%; in the test on MARK4, 0%; with MAST1, 0%; in the test with MEK1 it was 0%; in the test on MEK2 it was 29%. Further, the “%Inh” value was found to be 5% in the test with MEK3 and 0% in the test on MEK4.
Take `CNC(=O)c1ccccc1Nc1nc(Nc2ccc(N3CCOCC3)cc2)ncc1Cl.Cl` [GSK1576028]: the “%Inh” value worked out at 36% in the test with MAP3K15; 22% in the test with MAP3K1; 99.5% with MAP3K2; 99.4% in the test on MAP3K3; 90.1% with MAP3K4; 93.5% in the test with MAP4K2. Moreover, the “%Inh” value is on record as 98.9% with MAP4K3; 28% in the test on MAP4K4; 81% with MAP4K5; 0% with MAPKAPK2; 0% in the test with MAPKAPK5; 95.2% in the test on MARK1. Further, the “%Inh” value in the test with MARK2 was found to be 92.6%; with MARK3 it was 95.5%; in the test on MARK4, 96.8%; in the test with MAST1 it was 0%; with MEK1 it was 88%; in the test on MEK2 it was 87%. In addition, the figures for the “%Inh” value in the test on MEK3 and in the test with MEK4 were 87% and 74%, respectively.
